p53null 32C tox = qHTS Screen for Compounds that Selectively Target Cancer Cells with p53 Mutations: Cytotoxicity of p53 Null Cells at the Permissive Temperature. H1299-neo p53 null cells, ATP luminescence, 24 h, 32C. Potency, µM (highest dose often 46.1 µM), inactives show top-dose activity change, negative = cytotoxicity, usual class: cytotoxic. actives 0.62% (n = 55,000);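 note: potency is the fitted concentration of half-maximal effect; 0% = DMSO only and -100% = full killing by 100 µM tamoxifen; nearly all actives have a fitted effect of over 55% in size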
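ATP-content luminescence in p53-null H1299-neo cells after 24 h compound exposure (up to 46 uM) at 32C permissive temperature; 0% and 100% killing set by DMSO and 100 uM tamoxifen; Hill-equation AC50.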
PMP22 txn prim = Cell-based coincidence reporter assay to measure PMP22 gene transcription in S16 Pmp22-F2sN cells - Primary screen; S16 Pmp22-F2sN Schwann cells, FLuc/NLuc coincidence luminescence, 24 h; Potency, µM (top dose mostly 57.5 µM), inactives show at the top dose activity change, negative = inhibition, usual class: inhibitors; actives 2% (n = 43,000); AID 1508649, 2021; active = clear falling dose curves in both reporters; inconclusive = both reporters move, but less clearly or upward; inactive = either reporter flat; the % is the NLuc reporter signal; note: potency is the fitted concentration of half-maximal effect; % is set by controls: 0 for no effect and ±100 for the full control effect
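S16 Schwann cells carrying FLuc/NLuc coincidence reporter in the Pmp22 3' UTR treated with compound 24 h at 37C; FLuc then NLuc luminescence read sequentially by dual-luciferase reagents.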
p53null 39C tox = qHTS Screen for Compounds that Selectively Target Cancer Cells with p53 Mutations: Cytotoxicity of p53 Null Cells at the Nonpermissive Temperature; Potency, µM (titrated, usually from 46.1 µM), for inactives: top-dose activity, negative = cell killing, hits mostly cytotoxic; AID 904, 2007; H1299 p53-null (neo) cells, 39C, ATPlite viability, 24 h; actives 0.97% (n = 55,000);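 note: potency is the fitted concentration of half-maximal effect; 0% = DMSO only and -100% = full killing by 100 µM tamoxifen; nearly all actives have a fitted effect of over 50% in size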
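Following overnight plating at 37C (600 cells/well), H1299-neo or H1299-p53A138V cells are dosed up to 46 uM. Incubation lasts 24 hr at 39C before ATP detection.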
SKOV3 invasion = Primary qHTS assay for Inhibitors of ovarian cancer metastasis using an organotypic tumor microenvironment (TME) model | Potency, µM (highest dose often 45.8 µM), for the others: at the highest dose activity change, negative = inhibition, actives largely listed as inhibitors | SKOV3ip1-GFP adhesion/invasion on 3D omental model, fluorescence | AID 1963576, 2024 | actives 0.1% (n = 46,000);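 note: potency is the fitted concentration of half-maximal effect; plate controls were DMSO wells for no effect and tomatine positive control wells for full effect; nearly all actives have a fitted effect of over 65% in size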
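qHTS, 4-pt dose (0.36-46 umol/L); SKOV3ip1-GFP, 1,200 cells/well, no FBS; primary omental fibroblast/mesothelial co-culture 48 h pre-grown; 2 h RT + 16 h 37 C; PBS wash, 4% PFA; GFP count 488/509 nm.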
mTORC1 inh = Acumen qHTS Assay for Inhibitors of the mTORC1 Signaling Pathway in MEF (Tsc2-/-, p53-/-) Cells: Sytravon; actives 0.78% (n = 44,000); Potency, µM (doses to about 38.3 µM), inactives show at the highest dose activity change, negative = inhibition, hits mostly inhibitors; Tsc2-/- p53-/- MEF, phospho-rpS6 immunofluorescence/PI, 24 h;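 note: potency is the fitted concentration of half-maximal effect; plate controls were DMSO for no effect and rapamycin for full effect; nearly all actives have a fitted effect of over 50% in size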
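Cell-based qHTS: Tsc2-/- p53-/- MEF, 24 h cpd, 37 °C; fix/perm, anti-phospho-S6 Alexa-488 + PI; Acumen 488 nm scan; pS6/PI ratio, % positive cells; rapamycin 7.5 nM = inhibition ref; PI count = viability.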
S16 F2sN tox = Cell viability qHTS assay in S16 Pmp22-F2sN cells; S16 Pmp22-F2sN Schwann cells (luciferase reporters placed in the Pmp22 gene) viability, CellTiter-Glo, 24 h; Potency, µM (doses to about 57.5 µM), without a hit: at the highest dose activity change, negative = cytotoxicity, usual class: cytotoxic; actives 0.48% (n = 43,000); note: potency is the fitted concentration of half-maximal effect; % is set by controls: 0 for no effect and ±100 for the full control effect; nearly all actives have a fitted effect of over 65% in size
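S16 Schwann cells carrying the Pmp22-F2sN reporter, seeded in 1536-well format, were exposed to library compounds for 24 h at 37C. Viability was read as CellTiter-Glo luminescence after 15 min at room temperature.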
NLuc sat counter = Biochemical NLuc saturation counterscreen for small molecule modulators of PMP22 gene expression - Nano-Glo assay; shares compounds with PMP22 txn prim; Secreted NLuc enzyme (filtered S16 cell medium), Nano-Glo luminescence; Potency, µM (titrated, usually from 57.5 µM), inactives show top-dose activity change, negative = inhibition, actives largely listed as inhibitors; actives 4% (n = 690); note: potency is the fitted concentration of half-maximal effect; % is set by controls: 0 for no effect and ±100 for the full control effect
NLuc Km ctr = Biochemical coelenterazine-based NLuc counterscreen for small molecule modulators of PMP22 gene expression - Km assay | shares compounds with PMP22 txn prim | actives 5% (n = 690) | secreted NLuc enzyme, coelenterazine luminescence, Km conditions | Potency, µM (titrated, usually from 57.5 µM), for inactives: top-dose activity change, negative = inhibition, actives largely listed as inhibitors; note: potency is the fitted concentration of half-maximal effect; % is set by controls: 0 for no effect and ±100 for the full control effect
FLuc counter = Biochemical FLuc counterscreen for small molecule modulators of PMP22 gene expression; purified P. pyralis FLuc, luminescence, 10 min; AID 1508640, 2021; shares compounds with PMP22 txn prim; Potency, µM (series often up to 57.5 µM), for the others: top-dose activity, negative = inhibition, usual class: inhibitors; 690 tested, under 10 active; note: % of control where 0% means no effect
Target sequence (P08659 whole entry, looked up): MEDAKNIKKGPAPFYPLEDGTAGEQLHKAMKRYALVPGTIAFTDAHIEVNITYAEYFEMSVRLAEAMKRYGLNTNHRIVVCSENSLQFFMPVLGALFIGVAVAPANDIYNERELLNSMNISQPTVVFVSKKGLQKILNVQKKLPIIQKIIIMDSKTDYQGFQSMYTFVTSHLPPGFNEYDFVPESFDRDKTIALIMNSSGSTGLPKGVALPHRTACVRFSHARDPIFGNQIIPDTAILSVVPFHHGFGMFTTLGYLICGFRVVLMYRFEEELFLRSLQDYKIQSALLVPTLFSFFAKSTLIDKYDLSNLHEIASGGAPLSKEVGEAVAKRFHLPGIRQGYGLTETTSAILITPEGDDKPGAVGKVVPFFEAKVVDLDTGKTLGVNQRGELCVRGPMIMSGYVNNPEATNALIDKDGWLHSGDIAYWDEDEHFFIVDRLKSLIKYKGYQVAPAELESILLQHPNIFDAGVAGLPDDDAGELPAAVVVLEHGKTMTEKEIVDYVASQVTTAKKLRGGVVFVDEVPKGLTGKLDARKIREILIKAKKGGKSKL
S16 viab conf = Cell viability qHTS assay in S16 Pmp22-F2sN cells - Confirmatory screen; Potency, µM (series often up to 57.5 µM), without a hit: at the top dose activity change, negative = viability loss, usual class: cytotoxic; S16 Schwann cells viability, CellTiter-Glo ATP luminescence, 24 h; shares compounds with PMP22 txn prim; actives 7% (n = 690); note: potency is the fitted concentration of half-maximal effect; % is set by controls: 0 for no effect and ±100 for the full control effect
PMP22 txn conf = Cell-based coincidence reporter assay to measure PMP22 gene transcription in S16 Pmp22-F2sN cells - Confirmatory screen; shares compounds with PMP22 txn prim; S16 Schwann cells Pmp22-F2sN, dual luciferase, 24 h; Potency, µM (top dose mostly 57.5 µM), inactives show at the top dose activity change, negative = inhibition, hits mostly inhibitors; actives 22% (n = 690); AID 1508646, 2021; active = clear falling dose curves in both reporters; inconclusive = both reporters move, but less clearly or upward; inactive = either reporter flat; the % is the FLuc reporter signal; note: potency is the fitted concentration of half-maximal effect
Starred values were filed as active, the others as inactive; i = inactive; ? = inconclusive; . = not tested or not shown; [ ] = remark or other dose. An excerpt weighted towards active compounds, which were near 3.1% of everything screened. Unless noted, calls come from the whole dose curve; as a rule, active = well fitted curve in the direction sought with a large enough effect; inconclusive = small, poorly fitted or top-dose-only effect, or another doubt; inactive = no such curve, though single readings can be large; an effect the other way counts as inactive or inconclusive.

SMILES	p53null 32C tox	PMP22 txn prim	p53null 39C tox	SKOV3 invasion	mTORC1 inh	S16 F2sN tox	NLuc sat counter	NLuc Km ctr	FLuc counter	S16 viab conf	PMP22 txn conf
CCCCN(Cc1cc2ccccc2[nH]c1=O)C(=O)c1cccc(Cl)c1	6.5%	20µM*	-19.6%	-9.5%	4.1%	-0.3%	?	?	3.0%	?	-11.6%
COc1cc2ncn(-c3cc(OCc4ccccc4S(C)(=O)=O)c(C#N)s3)c2cc1OC	.	.	.	-0.1%	.	.	.	.	.	.	.
CN(C)CCN(Cc1ccco1)C(=O)c1cc2c(s1)-c1ccccc1OC2	7.0%	16.8µM*	?	?	5.21µM*	?	-13.8%	4.1%	1.6%	?	?
Cc1ccc(Cl)cc1NC(=O)c1oc2ccc(S(=O)(=O)N3CCCCC3)cc2c1C	-6.8%	-8.5%	10.9%	9.4%	-9.7%	-1.0%	.	.	.	.	.
Cn1c(=O)n(-c2ccc3c(c2)OCO3)c2nc(-c3ccc(Cl)cc3)nc(C(N)=O)c21	-2.2%	?	-0.4%	i	-2.4%	22.6%	-4.4%	-0.9%	4.1%	-8.5%	-27.4%
Cc1c(Cl)cccc1NC(=O)Cn1c(=O)n(Cc2ccco2)c(=O)c2sc3ccccc3c21	0.0%	12.7µM*	-16.0%	i	-9.9%	0.6%	-2.7%	9.0%	2.6%	-37.8%	15.4µM*
CNc1nc(-c2ccc3c(N)n[nH]c3c2)cc(N2C[C@@H](C(=O)NC3CCCCC3)CC[C@@H]2C)n1	.	.	.	-27.0%	.	.	.	.	.	.	.
CCOC(=O)c1ccccc1NC(=O)Cn1c(=O)n(Cc2ccccc2)c(=O)c2c(C)c(C)sc21	6.9%	17.8µM*	11.9%	-0.6%	?	-6.6%	-10.3%	-4.4%	9.7%	5.8%	17.9%
Cc1cnc(-c2cnc(NCCNc3ccc(C#N)cn3)nc2-c2ccc(Cl)cc2Cl)[nH]1	.	.	.	-16.8%	.	.	.	.	.	.	.
Fc1ccc(CNc2ncnc3ccc(F)cc23)cc1	.	.	.	2.0%	.	.	.	.	.	.	.
COc1ccc(/C=C/C(=O)Nc2ccc3nc(N4CCC(C)CC4)cc(C)c3c2)cc1OC	2.0%	?	-17.8%	?	?	?	.	.	.	.	.
COc1ccc(NS(=O)(=O)c2ccc3[nH]c4c(c3c2)CCCC4)cc1OC	-8.3%	14.1µM*	11.9%	2.6%	-17.1%	-10.2%	-6.1%	?	2.2%	?	?
CCOC(=O)c1c(C)oc2nc(C)nc(NCCc3ccc(OCC)cc3)c12	-4.4%	14.2µM*	10.0%	-23.3%	5.7%	-26.6%	?	?	-10.1%	-11.4%	?
COc1ccc(N2CCN(CCCNC(=O)c3ccc4nc(Cc5ccccc5)oc4c3)CC2)cc1	-0.5%	18.9µM*	-14.3%	?	-4.2%	?	?	?	-2.3%	?	?
CCc1ccc(NC(=O)CSc2nc(=O)n(Cc3ccco3)c3c2CCC3)cc1	26.2%	?	-14.7%	2.1%	-4.5%	-5.5%	.	.	.	.	.
CCOC(=O)c1ccc(NC(=O)CSc2c3c(nc4cc(Cl)ccc24)CCCC3)cc1	0.3%	?	-10.9%	27.5%	2.0%	9.9%	.	.	.	.	.
COc1cccc(Nc2c(C(N)=O)cnc3c(C)cc(S(=O)(=O)c4cccc(C(=O)N(C)C)c4)cc23)c1	.	.	.	-8.7%[23.2 µM]	.	.	.	.	.	.	.
CC1(C)O[C@@H]2C[C@H]3[C@@H]4CCC5=CC(=O)C=C[C@]5(C)[C@@H]4[C@@H](O)C[C@]3(C)[C@]2(C(=O)CO)O1	.	.	.	1.2%	.	.	.	.	.	.	.
Clc1cccc(N2CCN(c3ncnc4c3nc3n4CCCCC3)CC2)c1	-17.9%	20µM*	?	i	-21.1%	-10.2%	?	13.7µM*	-2.9%	?	?
CC1=Nc2cc(C(=O)NC3CCCC3)ccc2Sc2ccc(Br)cc21	16.8%	?	16.3%	25.0%	?	2.6%	.	.	.	.	.
CCN(C(=O)c1cc2c(s1)-c1ccccc1OC2)c1cccc(C(F)(F)F)c1	13.5%	20µM*	18.6%	4.8%	-8.7%	4.1%	?	-19.7%	0.2%	?	-22.8%

Bioassay records: PubChem, National Center for Advancing Translational Sciences (NCATS)
